Assay results published in PubChem BioAssay (NCI).
About 79,000 compounds went through this panel and 15% of them were active in at least one assay; those are over-represented in the sample as a whole. Active and inactive are the calls of the source. Rule as the data show it: active = growth inhibition above about 70%; inactive = the rest.

Tests used:
[1] = NCI Yeast Anticancer Drug Screen. Data for the rad52 strain (AID 147);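 also: 0% = growth of vehicle-treated control cultures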; details: S. cerevisiae rad52 mutant growth inhibition, stronger effect = higher value
In short: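 The repair-mutant yeast strain was incubated with compounds, then growth was read and inhibition derived relative to vehicle.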

[2] = NCI Yeast Anticancer Drug Screen. Data for the wt1 strain (AID 149);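 also: 0% = growth of vehicle-treated wt1 cultures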; details: S. cerevisiae wt1 strain (SPY 50644) growth inhibition, stronger effect = higher value
In short: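 wt1 strain grown with compound or vehicle; inhibition taken from the growth difference.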

[3] = NCI Yeast Anticancer Drug Screen. Data for the rad50EPP+ strain (AID 151);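 also: 0% = growth of vehicle-treated control cultures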; details: S. cerevisiae rad50 mutant strain, stronger effect = higher value
In short: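 Vehicle-normalised growth inhibition; rad50EPP+ yeast strain, altered in DNA damage repair, compound-treated.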

[4] = NCI Yeast Anticancer Drug Screen. Data for the mgt1 strain (AID 153); details: S. cerevisiae mgt1 mutant growth inhibition, stronger effect = higher value
In short: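 Vehicle-normalized growth inhibition is determined in mgt1 yeast, a strain selected for a defined alteration in DNA repair or cell cycle control.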

[5] = NCI Yeast Anticancer Drug Screen. Data for the rad50 strain (AID 155);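 also: 0% = growth of vehicle-only cultures of the same strain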; details: S. cerevisiae rad50 strain growth inhibition, stronger effect = higher value
In short: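 DNA repair mutant yeast, compound exposure, growth read-out; inhibition is taken relative to vehicle.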

[6] = NCI Yeast Anticancer Drug Screen. Data for the mec2-1 strain (AID 157); details: S. cerevisiae mec2-1 strain, stronger effect = higher value
In short: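 Mutant yeast (mec2-1) grown with compound; growth inhibition relative to vehicle control reported.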

[7] = NCI Yeast Anticancer Drug Screen. Data for the rad14 strain (AID 159);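 also: 0% = growth of vehicle-treated control cultures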; details: S. cerevisiae rad14 strain growth inhibition, stronger effect = higher value
In short: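 DNA repair-defective yeast, compound-exposed; % growth inhibition derived by comparison with vehicle-treated controls.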

[8] = NCI Yeast Anticancer Drug Screen. Data for the sgs1 mgt1 strain (AID 161);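 also: 0% = growth of cultures given vehicle only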; details: S. cerevisiae sgs1 mgt1 strain, stronger effect = higher value
In short: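 Growth of a repair-deficient yeast mutant was monitored after compound treatment and expressed as inhibition relative to vehicle-treated cultures.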

[9] = NCI Yeast Anticancer Drug Screen. Data for the CLN2oe strain (AID 163);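 also: 0% = growth of vehicle-only control cultures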; details: S. cerevisiae CLN2oe strain, stronger effect = higher value
In short: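 Compounds are applied to yeast harbouring a defined cell-cycle control change; reduced growth compared with vehicle-treated controls gives the value.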

[10] = NCI Yeast Anticancer Drug Screen. Data for the cln2 rad14 strain (AID 165);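 also: 0% = growth equal to vehicle treated cultures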; details: S. cerevisiae cln2 rad14 strain, stronger effect = higher value
In short: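 Readout is yeast growth inhibition versus vehicle-treated controls, using a strain with cln2 and rad14 alterations exposed to compound.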

[11] = NCI Yeast Anticancer Drug Screen. Data for the bub3 strain (AID 167); details: S. cerevisiae bub3 mutant strain, stronger effect = higher value
In short: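 In this screen, a yeast mutant lacking normal mitotic checkpoint function is challenged with compound. Relative growth versus vehicle gives the inhibition value.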

[12] = NCI Yeast Anticancer Drug Screen. Data for the wt2 strain (AID 169);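 also: 0% = growth of vehicle-treated yeast cultures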; details: S. cerevisiae wt2 strain growth inhibition, stronger effect = higher value
In short: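 Against vehicle-treated controls, the growth of yeast exposed to each compound was compared, and the inhibition was recorded.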

[13] = NCI Yeast Anticancer Drug Screen. Data for the mlh1 strain (AID 171);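 also: 0% = growth of vehicle-treated control cultures of the same strain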; details: S. cerevisiae mlh1 strain growth inhibition, stronger effect = higher value
In short: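 Measured: yeast growth. Reference: vehicle-treated controls. Organism: strain with a defined alteration affecting DNA damage repair or cell cycle control, treated with compound.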

[14] = NCI Yeast Anticancer Drug Screen. Data for the mlh1 rad18 strain (AID 175); details: S. cerevisiae mlh1 rad18 strain growth inhibition, stronger effect = higher value
In short: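 Genetically defined yeast (DNA repair-deficient) exposed to compounds; growth inhibition determined relative to vehicle.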

[15] = NCI Yeast Anticancer Drug Screen. Data for the rad18 strain (AID 177); details: S. cerevisiae rad18 mutant growth inhibition, stronger effect = higher value
In short: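 Vehicle-treated cultures served as the baseline for scoring compound-induced growth inhibition in DNA-repair-mutant yeast.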

[16] = at 5.0 µM (retest, dose inferred, filed as 0.5)
[17] = at 50.0 µM (retest, dose inferred, filed as 5.0)

Measured: growth inhibition

O=C1C(CCSc2ccccc2)C(=O)N(c2ccccc2)C1c1ccccc1 (stereo not drawn)
active: [1]; at 33.0 µM 96% | [1]; at 100.0 µM 89% | [2]; at 33.0 µM 96% | [2]; at 100.0 µM 88% | [4]; at 33.0 µM 97% | [4]; at 100.0 µM 89% | [5]; at 33.0 µM 96% | [5]; [17] 85% | [5]; at 50.0 µM 90.9% | [5]; at 100.0 µM 89% | [6]; at 33.0 µM 95% | [6]; [17] 99% | [6]; at 50.0 µM 91.4% | [6]; at 100.0 µM 90% | [7]; at 33.0 µM 93% | [7]; at 100.0 µM 87% | [8]; [17] 99% | [8]; at 50.0 µM 92.3% | [9]; at 33.0 µM 95% | [9]; at 100.0 µM 85% | [10]; [17] 97% | [10]; at 50.0 µM 91.2% | [11]; at 33.0 µM 96% | [11]; [17] 98% | [11]; at 50.0 µM 90.7% | [11]; at 100.0 µM 88% | [12]; at 33.0 µM 95% | [12]; at 100.0 µM 90% | [13]; at 33.0 µM 95% | [13]; at 100.0 µM 90% | [14]; [17] 87% | [14]; at 50.0 µM 90.2% | [15]; at 33.0 µM 95% | [15]; at 100.0 µM 89%
inactive: [1]; at 1.2 µM 23% | [1]; at 3.7 µM 24% | [1]; at 11.0 µM 49% | [2]; at 1.2 µM -32% | [2]; at 3.7 µM -14% | [2]; at 11.0 µM 17% | [3]; at 1.2 µM -4% | [3]; at 3.7 µM -12% | [3]; at 11.0 µM -15% | [3]; at 33.0 µM 0% | [3]; at 100.0 µM -11% | [4]; at 1.2 µM 8% | [4]; at 3.7 µM -18% | [4]; at 11.0 µM 8% | [5]; at 1.2 µM 12% | [5]; at 3.7 µM 17% | [5]; [16] 28% | [5]; at 11.0 µM 35% | [6]; at 1.2 µM 11% | [6]; at 3.7 µM 13% | [6]; [16] 47% | [6]; at 11.0 µM 29% | [7]; at 1.2 µM -4% | [7]; at 3.7 µM -21% | [7]; at 11.0 µM 2% | [8]; [16] -3% | [9]; at 1.2 µM -8% | [9]; at 3.7 µM 2% | [9]; at 11.0 µM 48% | [10]; [16] 33% | [11]; at 1.2 µM 7% | [11]; at 3.7 µM 20% | [11]; [16] 25% | [11]; at 11.0 µM 46% | [12]; at 1.2 µM -5% | [12]; at 3.7 µM -4% | [12]; at 11.0 µM 22% | [13]; at 1.2 µM 1% | [13]; at 3.7 µM -14% | [13]; at 11.0 µM 28% | [14]; [16] 44% | [15]; at 1.2 µM -15% | [15]; at 3.7 µM -3% | [15]; at 11.0 µM 24%
